From PubChem
This is a sample that favours compounds with a hit; in the whole collection about 19% have one here.
Lassa entry inh = blocks Lassa virus binding to or entry into cells; AID 540256; Potency, µM (series often up to 37.9 µM), for the others: at the top dose activity change, negative = inhibition, usual class: inhibitors; 300,000 compounds, 1.2% hits; Lassa virus pseudotype entry inhibition, cell reporter; calls by dose curve; tested in HEK293 cells; note: potency is the fitted concentration of half-maximal effect; % is set by controls: 0 for no effect and ±100 for the full control effect; nearly all actives have a fitted effect of over 50% in size
Pf growth 96h = inhibits malaria parasite growth, 96 h. P. falciparum luciferase reporter growth, 96 h. Potency, µM (titrated, usually from 28.7 µM), for the others: at the highest dose activity change, negative = inhibition, actives largely listed as inhibitors. 320,000 compounds, 6.9% hits; note: potency is the fitted concentration of half-maximal effect; % is set by controls: 0 for no effect and ±100 for the full control effect
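96 h incubation, 37 C, 5% CO2, of luciferase-reporter P. falciparum-infected RBCs (2% hematocrit, 0.05% parasitemia final) with test compounds; endpoint luminescence.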
Shiga inhibitor = inhibitors of Shiga toxin in Vero cells. Vero cells, Shiga toxin protein synthesis inhibition reporter. inhibition, % at 38.7 µM. 290,000 compounds, 9.2% hits; in the data active = inhibition mostly above about 28%, no sharp cut-off; inactive = mostly below about 43%; note: 0% is about no effect
CHX counter = affects cycloheximide protein synthesis inhibition readout, counter-screen. cell reporter, cycloheximide protein synthesis inhibition counterscreen. max response, %. 300,000 compounds, 12% hits; in the data active = max response mostly above about 13%, no sharp cut-off; inactive = mostly below about 14%; note: read at 38.3 µM for the half of the compounds with a filed dose; 0% is about no effect
Marburg entry inh = Marburg virus entry inhibition | Marburg virus pseudotyped entry inhibition, cell reporter | Potency, µM (series often up to 37.8 µM), without a hit: at the highest dose activity change, negative = inhibition, most hits filed as inhibitors | 300,000 compounds, 1.8% hits | AID 540276; calls by dose curve; tested in HEK293 cells; note: potency is the fitted concentration of half-maximal effect; % is set by controls: 0 for no effect and ±100 for the full control effect
Pf growth 48h = inhibits P. falciparum growth in the first generation, 48 h | P. falciparum luciferase growth in erythrocytes, 48 h | Potency, µM (titrated, usually from 28.7 µM), without a hit: top-dose activity change, negative = inhibition, hits mostly inhibitors | 310,000 compounds, 5.9% hits | AID 504832; note: potency is the fitted concentration of half-maximal effect; % is set by controls: 0 for no effect and ±100 for the full control effect
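In quantitative HTS format, infected erythrocytes bearing luciferase-reporter parasites were treated for a single generation at 37 C. Luminescence after adding detection reagent served as the growth measure.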
* = called active by the depositor; u = inconclusive; x = no result shown; [ ] = dose if it differs, or a comment. Unless noted, calls come from the whole dose curve; as a rule, active = well fitted inhibition curve with a large enough effect; inconclusive = small, poorly fitted or top-dose-only effect, or another doubt; inactive = no such curve, though single readings can be large or run the other way.

SMILES	Lassa entry inh	Pf growth 96h	Shiga inhibitor	CHX counter	Marburg entry inh	Pf growth 48h
CC1=C(C(=O)N2CCN(C(=O)c3ccco3)CC2)C2(CCC(C)CC2)OC1=O (stereo not given)	x	-20%	10	1	x	-10%
Cc1ccc(S(=O)(=O)N2CCCC2)cc1C(=O)NCc1ccccc1CN1CCCC1	x	u	x	x	x	-29%
Cc1ccc(OCCOc2cccc(C=C3C(=O)NC(=O)NC3=O)c2)c(C)c1	u	17%	110*	110*	u	159%
CCNC(=O)c1ccc(-n2nc(C)cc2-c2ccccc2)cc1	0%	1.5µM*	-16	-3	10%	u
O=C(/C=C\NCC(=O)c1ccccc1)c1ccc(F)cc1	5%	50%	28	28*	10%	45%
CSc1cccc(NC(=O)c2ccccn2)c1	x	368%	103*	37*	x	327%
COc1ccc(C(=O)Nc2ccc3c(c2)OCCO3)cc1	5.2µM*	u	9	15*	6.5µM*	276%
O=C1/C(=C/c2ccc(O)c(O)c2)Oc2ccccc21	x	x	77*	35*	x	x
O=C(NCc1ccc(Cl)cc1)c1noc2c1CCCC2	-9%	u	40*	25*	23%	40%
COc1ccccc1/C=C/[C@@H]1C[C@H]2CN(Cc3cccc(Cl)c3)C(=O)[C@]23CCCN13	-10%	3%	-17	-2	u	u
COC(=O)Nc1nc2ccc(Oc3ccc(NC(=O)Nc4ccccc4)cc3)cc2[nH]1	3.1µM*	x	x	x	x	x
Nc1ccc(CCNc2ncnc3c2ncn3[C@@H]2O[C@@H](CO)[C@H](O)[C@@H]2O)cc1	x	x	x	x	-6%	x
CC(C)(C)c1ccc(S(=O)(=O)N2CCN(CC(=O)N3CC(=O)Nc4ccccc43)CC2)cc1	x	u	x	x	x	12µM*
COC(=O)N1C(=O)[C@@](c2ccccc2)(C2CCCCC2)N1C(=O)OC	x	46%	13	11*	x	39%
COc1ccc(S(=O)(=O)N2CCN(C(=O)c3cc(C4CC4)nn3-c3ccccc3)CC2)cc1OC	-5%	x	x	x	-27%	x
COc1ccc(CCNC(=O)CN2C(=O)NC3(CCCCC3)C2=O)cc1	-5%	x	x	x	10%	x
CC(=O)N1c2ccc(S(=O)(=O)N3CCCCC3)cc2CC1C(=O)Nc1ccc(F)cc1C (stereo not given)	10%[46.1 µM]	250%	-5	1	u	-20%
COc1ccc(NC(=O)Cn2ncc(Cl)c(Cl)c2=O)cc1S(=O)(=O)N1CCOCC1	u	u	20	19*	u	u
Cc1[nH]c(-c2ccc(F)cc2)cc1C(=O)N1CCN(c2ccccc2F)CC1	u	3.7µM*	14	3	1%	-51%
COc1ccc(CNC(=O)CCC(=O)n2ncc3cc(C)ccc32)cc1	x	33%	1	-2	x	-4%
COc1ccc(C2NCCc3c2[nH]c2ccccc32)cc1COc1ccc(F)cc1 (stereo not given)	23µM*	u	-23	-11	u	u
CCC(=O)N=c1sc2ccccc2n1-c1ccccc1	-17%	15%	30	-2	-14%[46.1 µM]	29%
COc1ccc2cc3cc(C(=O)NCCCN4CCC(C)CC4)oc3nc2c1	x	-31%	128*	43*	x	u
COc1ccc(Oc2nc3c(c(=O)n(Cc4ccc(Br)cc4)c(=O)n3C)n2C)cc1	u	x	x	x	13%[46.1 µM]	x
CCOC(=O)C1CCN(C(=O)Cc2ccc(C)cc2)CC1	u	u	21	-3	2%	x
COc1ccc(NS(=O)(=O)c2ccc3[nH]c(=O)[nH]c3c2)cc1	x	u	-1	-3	x	6%
CCCCCC(=O)Nc1ccc(C2C(=O)c3ccccc3C2=O)cc1	x	u	-3	-1	x	13µM*
CCn1cc(C(=O)OCc2ccccc2)c(=O)c2ccc(C)nc21	-2%	-26%	-2	1	-23%	u
